# In the supplement of paper PMC4466140:
# Columns and labels:
# Experiment in all cases: SPOT peptide array binding signal intensity (averaged, normalized) (arbitrary units (background-subtracted, floor 0; scale differs between SH3 domains)); higher = stronger binding of the SH3 domain to the peptide
# AgAbp1 = biological target: AgAbp1
# Outline: (§1)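 Spot intensities were captured after detection with anti-GST antibody, an HRP-linked anti-mouse secondary and luminol, and quantified with Genespotter. The probes were GST-fused SH3 domains from four yeast species, produced in E. coli BL21(DE3), purified on glutathione Sepharose and incubated at 10 μg/ml overnight at 4°C on cellulose-bound synthetic 15-mer peptides with cysteines replaced by serines. Binding signal is the normalized, background-subtracted spot intensity averaged over replicates, and its arbitrary units differ between domains.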
# AgBbc1 = biological target: AgBbc1
# Outline: as §1
# AgBem1-D1 = biological target: AgBem1-D1
# Outline: as §1
# AgBzz1-D1 = biological target: AgBzz1-D1
# Outline: as §1
# AgBzz1-D2 = biological target: AgBzz1-D2
# Outline: as §1
# AgCyk3 = biological target: AgCyk3
# Outline: as §1
# AgFus1 = biological target: AgFus1
# Outline: as §1
# AgHof1 = biological target: AgHof1
# Outline: as §1
# AgHse1 = biological target: AgHse1
# Outline: as §1
# AgLsb1 = biological target: AgLsb1
# Outline: as §1
# AgLsb4 = biological target: AgLsb4
# Outline: as §1
# AgMyo5 = biological target: AgMyo5
# Outline: as §1
# AgNbp2 = biological target: AgNbp2
# Outline: as §1
# AgRvs167 = biological target: AgRvs167
# Outline: as §1
# AgSho1 = biological target: AgSho1
# Outline: as §1
# AgSla1-D1-D2 = biological target: AgSla1-D1-D2
# Outline: as §1
# AgSla1-D3 = biological target: AgSla1-D3
# Outline: as §1
# CaAbp1-D1 = biological target: CaAbp1-D1
# Outline: as §1
# CaAbp1-D2 = biological target: CaAbp1-D2
# Outline: as §1
# CaBbc1 = biological target: CaBbc1
# Outline: as §1
# CaBem1-D1 = biological target: CaBem1-D1
# Outline: as §1
# CaBzz1-D1 = biological target: CaBzz1-D1
# Outline: as §1
# CaBzz1-D2 = biological target: CaBzz1-D2
# Outline: as §1
# CaCyk3 = biological target: CaCyk3
# Outline: as §1
# CaFus1 = biological target: CaFus1
# Outline: as §1
# CaHof1 = biological target: CaHof1
# Outline: as §1
# CaHse1 = biological target: CaHse1
# Outline: as §1
# CaLsb1 = biological target: CaLsb1
# Outline: as §1
# CaLsb4 = biological target: CaLsb4
# Outline: as §1
# CaMyo5 = biological target: CaMyo5
# Outline: as §1
# CaNbp2 = biological target: CaNbp2
# Outline: as §1
# CaRvs167 = biological target: CaRvs167
# Outline: as §1
# CaRvs167-3 = biological target: CaRvs167-3
# Outline: as §1
# CaSho1 = biological target: CaSho1
# Outline: as §1
# CaSla1-D1-D2 = biological target: CaSla1-D1-D2
# Outline: as §1
# CaSla1-D3 = biological target: CaSla1-D3
# Outline: as §1
# ScAbp1 = biological target: ScAbp1
# Outline: as §1
# ScBbc1 = biological target: ScBbc1
# Outline: as §1
# ScBem1-D1 = biological target: ScBem1-D1
# Outline: as §1
# ScBzz1-D1 = biological target: ScBzz1-D1
# Outline: as §1
# ScBzz1-D2 = biological target: ScBzz1-D2
# Outline: as §1
# ScCyk3 = biological target: ScCyk3
# Outline: as §1
# ScFus1 = biological target: ScFus1
# Outline: as §1
# ScHof1 = biological target: ScHof1
# Outline: as §1
# ScHse1 = biological target: ScHse1
# Outline: as §1
# ScLsb1 = biological target: ScLsb1
# Outline: as §1
# ScLsb2 = biological target: ScLsb2
# Outline: as §1
# ScLsb3 = biological target: ScLsb3
# Outline: as §1
# ScLsb4 = biological target: ScLsb4
# Outline: as §1
# ScMyo3 = biological target: ScMyo3
# Outline: as §1
# ScMyo5 = biological target: ScMyo5
# Outline: as §1
# ScNbp2 = biological target: ScNbp2
# Outline: as §1
# ScPex13 = biological target: ScPex13
# Outline: as §1
# ScRvs167 = biological target: ScRvs167
# Outline: as §1
# ScSho1 = biological target: ScSho1
# Outline: as §1
# ScSla1-D1-D2 = biological target: ScSla1-D1-D2
# Outline: as §1
# ScSla1-D3 = biological target: ScSla1-D3
# Outline: as §1
# SpAbp1-D1 = biological target: SpAbp1-D1
# Outline: as §1
# SpBbc1 = biological target: SpBbc1
# Outline: as §1
# SpBzz1-D1 = biological target: SpBzz1-D1
# Outline: as §1
# SpBzz1-D2 = biological target: SpBzz1-D2
# Outline: as §1
# SpCyk3 = biological target: SpCyk3
# Outline: as §1
# SpHof1 = biological target: SpHof1
# Outline: as §1
# SpHof1-2 = biological target: SpHof1-2
# Outline: as §1
# SpHof1-3 = biological target: SpHof1-3
# Outline: as §1
# SpHse1 = biological target: SpHse1
# Outline: as §1
# SpLsb1 = biological target: SpLsb1
# Outline: as §1
# SpLsb4 = biological target: SpLsb4
# Outline: as §1
# SpMyo1 = biological target: SpMyo1
# Outline: as §1
# SpNbp2 = biological target: SpNbp2
# Outline: as §1
# SpPex13 = biological target: SpPex13
# Outline: as §1
# SpRvs167 = biological target: SpRvs167
# Outline: as §1
# SpSla1-D1-D2 = biological target: SpSla1-D1-D2
# Outline: as §1
# SpSla1-D3 = biological target: SpSla1-D3
# Outline: as §1
binder,measurement,setting,value
SRSKPLPLTPNSKYN,SPOT peptide array binding signal intensity,AgAbp1,197
same,SPOT peptide array binding signal intensity,AgBbc1,15.2
same,SPOT peptide array binding signal intensity,AgBem1-D1,16
same,SPOT peptide array binding signal intensity,AgBzz1-D1,195
same,SPOT peptide array binding signal intensity,AgBzz1-D2,111
same,SPOT peptide array binding signal intensity,AgCyk3,1
same,SPOT peptide array binding signal intensity,AgFus1,6.5
same,SPOT peptide array binding signal intensity,AgHof1,24.2
same,SPOT peptide array binding signal intensity,AgHse1,10.5
same,SPOT peptide array binding signal intensity,AgLsb1,1
same,SPOT peptide array binding signal intensity,AgLsb4,9
same,SPOT peptide array binding signal intensity,AgMyo5,≤ 0
same,SPOT peptide array binding signal intensity,AgNbp2,8.5
same,SPOT peptide array binding signal intensity,AgRvs167,1.67
same,SPOT peptide array binding signal intensity,AgSho1,3200
same,SPOT peptide array binding signal intensity,AgSla1-D1-D2,21.5
same,SPOT peptide array binding signal intensity,AgSla1-D3,8.5
same,SPOT peptide array binding signal intensity,CaAbp1-D1,64
same,SPOT peptide array binding signal intensity,CaAbp1-D2,249
same,SPOT peptide array binding signal intensity,CaBbc1,30
same,SPOT peptide array binding signal intensity,CaBem1-D1,29.5
same,SPOT peptide array binding signal intensity,CaBzz1-D1,384
same,SPOT peptide array binding signal intensity,CaBzz1-D2,162
same,SPOT peptide array binding signal intensity,CaCyk3,4
same,SPOT peptide array binding signal intensity,CaFus1,83
same,SPOT peptide array binding signal intensity,CaHof1,≤ 0
same,SPOT peptide array binding signal intensity,CaHse1,8.25
same,SPOT peptide array binding signal intensity,CaLsb1,0.5
same,SPOT peptide array binding signal intensity,CaLsb4,10.5
same,SPOT peptide array binding signal intensity,CaMyo5,10
same,SPOT peptide array binding signal intensity,CaNbp2,19.5
same,SPOT peptide array binding signal intensity,CaRvs167,6.17
same,SPOT peptide array binding signal intensity,CaRvs167-3,2.75
same,SPOT peptide array binding signal intensity,CaSho1,3190
same,SPOT peptide array binding signal intensity,CaSla1-D1-D2,1430
same,SPOT peptide array binding signal intensity,CaSla1-D3,1.5
same,SPOT peptide array binding signal intensity,ScAbp1,332
same,SPOT peptide array binding signal intensity,ScBbc1,2.5
same,SPOT peptide array binding signal intensity,ScBem1-D1,8
same,SPOT peptide array binding signal intensity,ScBzz1-D1,98.5
same,SPOT peptide array binding signal intensity,ScBzz1-D2,89
same,SPOT peptide array binding signal intensity,ScCyk3,5
same,SPOT peptide array binding signal intensity,ScFus1,8
same,SPOT peptide array binding signal intensity,ScHof1,≤ 0
same,SPOT peptide array binding signal intensity,ScHse1,30
same,SPOT peptide array binding signal intensity,ScLsb1,≤ 0
same,SPOT peptide array binding signal intensity,ScLsb2,1
same,SPOT peptide array binding signal intensity,ScLsb3,≤ 0
same,SPOT peptide array binding signal intensity,ScLsb4,12
same,SPOT peptide array binding signal intensity,ScMyo3,≤ 0
same,SPOT peptide array binding signal intensity,ScMyo5,2
same,SPOT peptide array binding signal intensity,ScNbp2,20
same,SPOT peptide array binding signal intensity,ScPex13,39
same,SPOT peptide array binding signal intensity,ScRvs167,2.33
same,SPOT peptide array binding signal intensity,ScSho1,3960
same,SPOT peptide array binding signal intensity,ScSla1-D1-D2,156
same,SPOT peptide array binding signal intensity,ScSla1-D3,28.2
same,SPOT peptide array binding signal intensity,SpAbp1-D1,872
same,SPOT peptide array binding signal intensity,SpBbc1,6.5
same,SPOT peptide array binding signal intensity,SpBzz1-D1,578
same,SPOT peptide array binding signal intensity,SpBzz1-D2,1.25
same,SPOT peptide array binding signal intensity,SpCyk3,5
same,SPOT peptide array binding signal intensity,SpHof1,1490
same,SPOT peptide array binding signal intensity,SpHof1-2,1710
same,SPOT peptide array binding signal intensity,SpHof1-3,1310
same,SPOT peptide array binding signal intensity,SpHse1,37.5
same,SPOT peptide array binding signal intensity,SpLsb1,1
same,SPOT peptide array binding signal intensity,SpLsb4,17
same,SPOT peptide array binding signal intensity,SpMyo1,10.5
same,SPOT peptide array binding signal intensity,SpNbp2,11
same,SPOT peptide array binding signal intensity,SpPex13,5
same,SPOT peptide array binding signal intensity,SpRvs167,12.3
same,SPOT peptide array binding signal intensity,SpSla1-D1-D2,844
same,SPOT peptide array binding signal intensity,SpSla1-D3,0.5
